Laboratory results published in PubChem BioAssay (NCI).
About 83,000 compounds went through this panel and 20% of them were active in at least one assay; those are over-represented in the sample as a whole.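 Activity criterion: percent growth below 10, measured after cells in 96-well plates were exposed to a single compound concentration for 48 hours.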 Unmarked numbers belong to inactive results. Calls of active or inactive are those of the source.

Columns and labels:
Test in all cases: NCI-60 one-dose screen, 48 h (100 = growth as untreated, 0 = no growth, -100 = all killed)
Conditions in all cases: 10 µM unless noted
NCI-H23 lung = test system: NCI-H23 lung
NCI-H226 lung = test system: NCI-H226 lung
NCI-H322M lung = test system: NCI-H322M lung
HOP-62 NSCLC = test system: HOP-62 NSCLC
NCI-H460 lung = test system: NCI-H460 lung
NCI-H522 lung = test system: NCI-H522 lung
A549/ATCC NSCLC = test system: A549/ATCC NSCLC
786-0 renal = test system: 786-0 renal
COLO 205 colon = test system: COLO 205 colon

| Compound | growth (NCI-H23 lung) | growth (NCI-H226 lung) | growth (NCI-H322M lung) | growth (HOP-62 NSCLC) | growth (NCI-H460 lung) | growth (NCI-H522 lung) | growth (A549/ATCC NSCLC) | growth (786-0 renal) | growth (COLO 205 colon) |
| --- | --- | --- | --- | --- | --- | --- | --- | --- | --- |
| CC1(C)NCCC[C@]2(C)[C@H]3C/C(=N\O)C4[C@@H]5C[C@@](C)(CO)CC[C@]5(C)CC[C@@]4(C)[C@]3(C)CC[C@@H]12 (stereo partly specified) | 94.2% | 94.3% | 101% | 111% | 100% | 97.4% | 95.3% | 98.4% | 103% |
| NS(=O)(=O)c1ccc(Nc2nc(SCC(=O)c3ccc(Cl)cc3)nc3c2CCCC3)cc1 | 53.9% | 56.6% | 87% | 70% | 21% | 67.7% | 38.9% | 84.7% | 46% |
| CCCn1cnc2c(c1=N)C(c1ccc(OC)cc1)c1sc3c(CC)cccc3c1O2 (stereo unspecified) | 18.9% | 57% | 37.6% | 38.8% | 10.1% | -14.3% (active) | 40.6% | 32.3% | 13.9% |
| CN1CCN(Cc2ccc(NC(=O)c3cncc(C#Cc4cnc5ccc(NCCCO)nn45)c3)cc2C(F)(F)F)CC1 | -52% (active) | -10.1% (active) | 3.42% (active) | -36.8% (active) | -85.6% (active) | -77.2% (active) | 5.6% (active) | -58.9% (active) | -78% (active) |
| O=S(=O)(NC1c2ccccc2C[C@H]1O)c1ccc(Cl)cc1Cl (stereo partly specified) | 92.3% | 93.6% | 94.6% | 103% | 101% | 98.3% | 93.5% | 102% | 114% |
| Cn1cc(-c2nc(N)nnc2-c2c[nH]c3ccccc23)c2cc(Br)ccc21 | 17% | 60.3% | 41.9% | 45.9% | 12.6% | -2.27% (active) | 50.8% | 43.5% | 9.53% (active) |
| CC(C)(C)c1ccc(C(=O)Nc2sc3c(c2C(N)=O)CC/C(=N\O)C3)cc1 | 7.05% (active) | 17.5% | 56.9% | 51.9% | 4.25% (active) | -2.43% (active) | 24.1% | 27.5% | 4.38% (active) |
| O=C(CCn1c[n+](CC(=O)c2ccc(F)cc2)c2ccccc21)Nc1cccc2cccnc12 | 83.4% | 78.1% | 93.9% | 85.7% | 88.3% | 67.5% | 102% | 102% | 55.7% |
| CNC(=O)c1cc(Oc2ccc3nc(NC(=O)c4cccc(OC(F)(F)F)c4)sc3c2)ccn1 | 82.8% | 26.5% | 92.6% | 78.5% | 75.1% | 60.3% | 77.5% | 50.4% | 106% |
| NC(=O)c1cccc(C#CCNC[C@H]2C[C@@H](n3ccc4c(Cl)ncnc43)[C@H](O)[C@@H]2O)c1 | 99% | 99.1% | 94.2% | 106% | 113% | 97.3% | 101% | 101% | 116% |
| O=C(c1ccc(O)c(C(=O)N2Cc3ccc(OCCC[P+](c4ccccc4)(c4ccccc4)c4ccccc4)cc3C2)c1)N1Cc2cccc(F)c2C1 | 87.3% | 92.3% | 94.3% | 102% | 69.7% | 72.9% | 99.8% | 98.5% | 52.3% |
| O=S(=O)(Nc1cccc2ccccc12)c1ccc(-c2cnc(C3CC3)o2)cc1 | 23.2% | 64.6% | 40.4% | 39.3% | 11.2% | 21.9% | 27.2% | 50.2% | 9.76% (active) |
| Nc1ncc(-c2ccc(NS(=O)(=O)c3ccc(Cl)c(Cl)c3)cc2)[nH]1 | 95.9% | 87.3% | 97% | 113% | 93.6% | 92.7% | 92.5% | 93.8% | 109% |
| COc1ccc(C2CC(c3cccc(Nc4nc(Cl)nc5cc(OC)c(OC)cc45)c3)=Nc3c(N)nc(N)nc3N2)cc1 (stereo unspecified) | 81.6% | 84.8% | 91.5% | 53.4% | 61.9% | 78.6% | 82.3% | 71.4% | 96.4% |
